Results reported in PubChem BioAssay AID2315 (National Center for Advancing Translational Sciences (NCATS), 2010).
Screen size: about 290,000 compounds; about 27,000 (9.3%) were called active. No stated cut-off is given here; in the data, active means inhibition mostly above about 28% (no sharp cut-off); inactive means mostly below about 43%. The full list was thinned out, with actives kept by preference.

test: A qHTS for Small Molecule Inhibitors of Shiga Toxin; conditions: Vero cells, Shiga toxin protein synthesis inhibition reporter; at 38.7 µM, stronger effect = higher value; further: 0% is about no effect

Structure (SMILES) | inhibition
C/C(N)=C(/C#N)C(=O)COC(=O)c1cc(-c2ccc(C)cc2)nc2ccccc12 | 53.2% (active)
Cc1[nH]c(C)c(S(=O)(=O)N2CCN(c3cccc(C(F)(F)F)c3)CC2)c1C(=O)N1CCCC1 | -8.08% (inactive)
O=C(OCC(=O)N1CCN(C(=O)c2ccco2)CC1)c1cccc(O)c1 | 18.4% (inactive)
CC(NS(=O)(=O)c1ccc(Br)cc1)C(=O)NCC1CCCO1 (configuration not stated) | 25% (inactive)
COc1ccc(Cl)cc1C(=O)NNC(=S)NC1CCCC1 | -7.04% (inactive)
Cc1[nH]c2ccccc2c1C(=O)CN1CC(C)CC(C)C1 (configuration not stated) | -6.33% (inactive)
CN(CC(=O)NCc1ccncc1)S(=O)(=O)c1ccc(Br)cc1 | 9.73% (inactive)
COc1ccc2c(c1)CCc1c(C(=O)N3CCc4ccccc4C3)noc1-2 | 26.1% (inactive)
O=C(CSc1nnnn1C1CCCC1)Nc1ccc2c(c1)OCCO2 | 129% (active)
Cc1ccc(S(=O)(=O)N2CCC(Oc3ccc(-n4cnnn4)cc3)CC2)cc1 | 1.93% (inactive)
CCc1ccc(NC(=O)Cn2ncn3c(cc4ccccc43)c2=O)cc1 | 5.27% (inactive)
COc1ccc(N2CCN(C(=O)Cn3cnc4sc(C)c(S(=O)(=O)N5CCOCC5)c4c3=O)CC2)cc1 | -21.2% (inactive)
COc1ccc(-c2nc(CS(=O)(=O)CC(=O)NCc3cccc(Br)c3)c(C)o2)cc1 | 4.36% (inactive)
CCOC(=O)N1CCN(C(=O)CSc2ccc(Cl)cc2)CC1 | 93.2% (active)
CCOc1ccc(OCc2ccc(C(=O)N(C)c3ccccc3)o2)cc1 | 13% (inactive)
Cc1cc(=O)oc2c(C)c(OCC(=O)NCCN3CCOCC3)ccc12 | -1.86% (inactive)
CCOc1ccc2nc(C(=O)N3CCCC(C)C3)sc2c1 (configuration not stated) | 129% (active)
COc1cc(C(=O)OC2CCOC2=O)c([N+](=O)[O-])cc1OC (configuration not stated) | -8.09% (inactive)
COc1ccc(CCNC(=O)NS(=O)(=O)c2ccc(C)cc2)cc1OC | 4.27% (inactive)
CN1CCNC(=O)C1CC(=O)NCCC1=CCCCC1 (configuration not stated) | -5.56% (inactive)
O=C(CSc1ccc(/C=N/NC(=O)c2cccc(F)c2)o1)Nc1ccccc1 | 44.3% (active)

Structure (SMILES) | inhibition
CC(=O)n1c(C=Nc2ccccc2)c(O)c2ccccc21 | 49.2% (active)
O=C(Nc1ccc(NC(=O)c2cccs2)cn1)c1ccco1 | 27.3% (inactive)
COc1ccc(NC(=O)[C@H](NC(=O)[C@@H]2Cc3ccccc3CN2)c2ccccc2)cc1 | -2.7% (inactive)
Cc1cc(N)n2nc(-c3ccc(C(C)(C)C)cc3)cc2n1 | 88.7% (active)
Brc1c(CSc2nncc3ccccc23)nc2ccccn12 | 44.5% (active)
CC(=O)c1sc(NC(=O)c2ccc(C)cc2)nc1C | 107% (active)
COc1cccc(C(O)Cc2nc3ccccc3n2C)c1OC (configuration not stated) | 10.7% (inactive)
Cc1cc(=O)oc2c3c(cc(OCC(=O)NCc4ccccn4)c12)OC(C)(C)CC3 | -3.65% (inactive)
O=C1c2ccccc2C(Nc2ccc3c(c2)OCCO3)N1Cc1ccco1 (configuration not stated) | 75.3% (active)
CSc1nnc(-c2ccc(C(F)(F)F)cn2)o1 | 47.1% (active)
CCOC(=O)C1=C(c2ccccc2)NC(=S)NC1c1ccc(Cl)cc1 (configuration not stated) | -13.4% (inactive)
O=C(Nc1ccc2c(c1)OCCO2)c1cnccn1 | 42.2% (inactive)
CC(C(=O)Nc1ccc(O)c(C(=O)O)c1)N1C(=O)/C(=C/c2cccs2)SC1=S (configuration not stated) | 5.02% (inactive)
O=C(NNc1ncnc2c1cnn2-c1ccccc1)c1ccco1 | 35.5% (inactive)
O=C(CCS(=O)(=O)c1ccc2c(c1)NC(=O)CS2)NCc1ccccc1Cl | 5.67% (inactive)
CCCn1nc(NC(=O)C(C)C)c2cc3cc(OC)ccc3nc21 | 40.5% (inactive)
C[C@H](NC(=O)c1nc[nH]c1C(=O)NCC(=O)OC(C)(C)C)C(=O)OCc1ccccc1 | -5.08% (inactive)
COc1cc(CCC(=O)OCC(=O)Nc2cccc(S(N)(=O)=O)c2)cc(OC)c1OC | -3.91% (inactive)
O=C(NCN1CCN(CCO)CC1)c1cnccn1 | 13% (inactive)
CCOC(=O)C1(Cc2ccccc2C)CCCN(S(C)(=O)=O)C1 (configuration not stated) | -1.22% (inactive)
CCC1CCCCN1C(=S)Nc1ccc(S(=O)(=O)Nc2ncccn2)cc1 (configuration not stated) | 8.74% (inactive)

Structure (SMILES) | inhibition
Cc1ccc(C)c(C(C)NC(=O)C2CCCO2)c1 (configuration not stated) | -10.5% (inactive)
COC(=O)c1cccc(NS(C)(=O)=O)c1 | 7.52% (inactive)
CCN(Cc1ccncc1)C(=O)CCc1ccccc1 | -7.55% (inactive)
CCc1ccc(CNC(=O)C2CCN(c3nnc(C)c4c(C)n(-c5ccc(C)cc5)nc34)CC2)cc1 | -5.47% (inactive)
CC(C)(C)NC(=O)CN(Cc1cccs1)C(=O)CNS(=O)(=O)c1ccccc1 | 41.4% (inactive)
COc1ccc(OC)c(-c2csc(NC(=O)C3=NNC(=O)CC3)n2)c1 | -5.75% (inactive)
CC(C)n1c(=O)[nH]c2cc(C(=O)Nc3ccccc3)ccc21 | -20.3% (inactive)
O=C(Nc1ccccc1)C1CCN(C(=O)c2ccc(Br)cc2)CC1 | 6.29% (inactive)
COc1ccc(N(Cc2cc3cc(OC)ccc3[nH]c2=O)S(C)(=O)=O)cc1 | -19.8% (inactive)
COc1cc(N2C(=O)CSC2=S)cc(OC)c1OC | -9% (inactive)
Nc1nnc(SCCN2C(=O)c3ccccc3S2(=O)=O)s1 | -8.37% (inactive)
COCCN(C(=O)C(C)C)c1nnc(-c2ccc(C(C)(C)C)cc2)s1 | 24.3% (inactive)
COc1ccc(CCNC(=O)CN2C(=O)COc3ccc(S(=O)(=O)N4CCCC4)cc32)cc1OC | 22.2% (inactive)
COc1ccccc1NC(=O)CSc1nc2sc3c(c2c(=O)n1-c1ccccc1)CCN(C)C3 | 35.8% (active)
CCC(=O)Nc1ccc2c(c1)nc(CCN1CCN(c3ccccn3)CC1)n2C | -4.67% (inactive)
COC(=O)c1cc(CNC(=O)CC(C)c2ccccc2)ccc1OC (configuration not stated) | -4.17% (inactive)
Cc1cccc(NC(=O)Nc2ccc(OCc3ccccc3)cc2)n1 | -8.92% (inactive)
CC(C)c1ccc(NC(=S)NC2CC3C=CC2C3)cc1 (configuration not stated) | 81.8% (active)
CCCCC(c1nnnn1CS(=O)(=O)c1ccc(C)cc1)N1CCC(C(N)=O)CC1 (configuration not stated) | -8.35% (inactive)
O=C(CN1CCC(NC(=O)C2CC2)CC1)Nc1ccccc1[N+](=O)[O-] | -3.78% (inactive)
